Measured values reported in PMC4336329 (PLoS ONE, 2015).
Screen size: about 310,000 compounds; about 14,000 (4.5%) showed an effect of 50% or more. The effect is printed as a negative number. The full list was thinned out, with strong results kept by preference.

These molecules were tested against human ether-à-go-go-related gene (hERG) potassium channel (human, UniProt Q12809) (assay: primary screen, population patch clamp on CHO cells stably expressing hERG; higher = less effect of the substance).
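Also: peak tail current of the secondary pulse compared with the same well before compound.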

Chain of human ether-à-go-go-related gene (hERG) potassium channel (Q12809 whole entry, looked up): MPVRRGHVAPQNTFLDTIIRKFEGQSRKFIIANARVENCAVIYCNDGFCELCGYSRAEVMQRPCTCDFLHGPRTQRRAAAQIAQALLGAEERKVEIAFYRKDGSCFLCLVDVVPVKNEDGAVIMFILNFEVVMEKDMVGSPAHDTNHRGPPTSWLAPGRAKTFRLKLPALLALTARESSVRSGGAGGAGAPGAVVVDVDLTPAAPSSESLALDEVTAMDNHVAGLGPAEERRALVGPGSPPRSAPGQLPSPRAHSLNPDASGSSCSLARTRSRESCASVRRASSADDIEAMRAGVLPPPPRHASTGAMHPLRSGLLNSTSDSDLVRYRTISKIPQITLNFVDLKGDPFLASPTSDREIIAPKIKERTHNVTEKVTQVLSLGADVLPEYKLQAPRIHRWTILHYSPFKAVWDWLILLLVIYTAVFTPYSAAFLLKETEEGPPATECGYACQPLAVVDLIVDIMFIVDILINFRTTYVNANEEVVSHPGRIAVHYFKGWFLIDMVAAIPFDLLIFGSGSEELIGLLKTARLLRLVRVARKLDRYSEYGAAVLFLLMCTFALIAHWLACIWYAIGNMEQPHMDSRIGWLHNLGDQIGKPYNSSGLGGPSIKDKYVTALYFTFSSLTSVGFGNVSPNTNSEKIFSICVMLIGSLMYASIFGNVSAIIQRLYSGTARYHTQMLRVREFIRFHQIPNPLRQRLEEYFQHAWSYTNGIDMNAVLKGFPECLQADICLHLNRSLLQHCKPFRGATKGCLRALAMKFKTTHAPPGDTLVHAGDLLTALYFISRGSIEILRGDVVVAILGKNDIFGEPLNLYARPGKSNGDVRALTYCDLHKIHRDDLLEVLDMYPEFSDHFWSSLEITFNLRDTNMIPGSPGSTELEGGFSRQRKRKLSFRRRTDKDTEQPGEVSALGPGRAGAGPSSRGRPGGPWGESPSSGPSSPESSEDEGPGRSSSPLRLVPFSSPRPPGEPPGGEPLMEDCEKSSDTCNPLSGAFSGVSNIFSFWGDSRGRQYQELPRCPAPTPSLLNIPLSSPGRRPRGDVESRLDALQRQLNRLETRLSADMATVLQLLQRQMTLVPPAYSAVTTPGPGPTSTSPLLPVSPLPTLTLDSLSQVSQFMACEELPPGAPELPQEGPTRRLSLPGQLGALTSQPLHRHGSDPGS

Structure (SMILES) | hERG current change (%, negative = inhibition) at 10uM [%]
Cc1ccccc1OCc1n(CC(=O)OC2CC(C)CCC2C(C)C)c2ccccc2[n+]1C.[Cl-] (stereo not drawn) | -72
COc1ccc(CNC(=O)CN2CCN(c3ccccc3)CC2)cc1 | 3.65
CC(CC(=O)Nc1ccc(S(=O)(=O)N2CCOCC2)cc1)c1ccccc1 (stereo not drawn) | -4.25
COc1cccc(C2C=C(c3ccc(OC)cc3OC)Nc3nnnn32)c1 (stereo not drawn) | 1.76
N#C/C(C(N)=O)=C1/CCc2ccccc2N1 | -9.51
Cc1nc2ccccc2c(=O)n1-c1ccc(NS(=O)(=O)c2cc(F)ccc2F)cc1 | -11.7
CC(C)(C)n1nnnc1C(c1ccc(F)cc1)N1CCC(C(N)=O)CC1.Cl (stereo not drawn) | 11.3
CN(Cc1ccccc1)C(=O)CN1C(=O)NC2(CCCCCCC2)C1=O | -11.7
Cn1c(=O)[nH]c(=O)c2c1nc(N1CCOCC1)n2CC(O)COc1ccccc1 (stereo not drawn) | 6.81
CC[n+]1c(/C=C(/C)SC)sc2ccccc21.COS(=O)(=O)[O-] | 5.99
Nc1nc(Sc2ncccc2[N+](=O)[O-])n[nH]1 | 3.27
Cc1ccccc1-n1c(Cc2cccs2)n[nH]c1=S | 14.3
CNC(=S)Nc1ccc([N+](=O)[O-])cc1 | 11.9
CN(C)S(=O)(=O)N1CCC(c2ccc(F)cc2)C(COc2ccc3c(c2)OCO3)C1 (stereo not drawn) | 10.2
Fc1cccc(CSc2nc3ncccc3[nH]2)c1 | 4.28
O=C(c1ccc(N2CCN(S(=O)(=O)c3ccccc3)CC2)c([N+](=O)[O-])c1)N1CCOCC1 | -35.1
O=C(NC(=S)N1CCCC1)c1cccc([N+](=O)[O-])c1 | 19.9
O=C(c1cc(-c2ccc(Cl)cc2)n(-c2ccc(Cl)cc2Cl)n1)N1CCOCC1 | -79.6
CCOc1ccc(S(=O)(=O)Nc2ccc(C(=O)NCCCN3CCCC3=O)cc2)cc1 | 0.2
C#CCNc1ccncc1S(=O)(=O)NC(=O)NC(C)C.O=[N+]([O-])O | -1.14
COCCn1nnnc1CN1CCC(C)CC1 | -2.19
O=C(CCC(=O)N1CCSc2ccccc21)NCc1ccc(Cl)cc1 | -33.8
Brc1ccc(CNc2nc3ccccc3n2CCN2CCCCC2)cc1 | -62.7
Cc1nc2sccn2c(=O)c1CCN1CCC(=C(c2ccc(F)cc2)c2ccc(F)cc2)CC1 | -78.6

Structure (SMILES) | hERG current change (%, negative = inhibition) at 10uM [%]
CCCCC1CC1C(=O)Nc1ncc2c(n1)CC(C)(C)CC2=O (stereo not drawn) | -57.5
CN(C)CCn1c(C(=O)Nc2ccccc2)cc2ccccc21.Cl | -58.9
C=CCc1ccccc1OCC(O)CN1CCN(c2ccc(OC)cc2)CC1.Cl (stereo not drawn) | -66.5
O=C1CC(N2CCN(c3ccccc3)CC2)C(=O)N1c1cccc(Br)c1 (stereo not drawn) | -1.92
CCOc1ccccc1NC(=O)c1cc(CC(C)C)oc1C | -0.536
COc1ccc(OCc2nc(C#N)c(NCCCn3ccnc3)o2)cc1 | -43.4
CCc1csc(CCNC(=O)C2CCC(=O)N(CCc3cccc(F)c3)C2)n1 (stereo not drawn) | -13.4
CCN(CC)CCn1c2c(c(SCC(=O)Nc3cc(OC)cc(OC)c3)nc1=O)CCC2 | -70.1
COc1ccc(N(C(=O)c2cccnc2)S(=O)(=O)c2ccc3c4c(cccc24)C(=O)N3C)cc1 | 17.7
C#CCNC(=O)[C@H](Cc1ccc(C(=O)c2ccccc2)cc1)NC(=O)OC(C)(C)C | 19.5
O=C(C1CCCN(Cc2cccnc2)C1)N1CCCCC1.O=C(O)C(=O)O (stereo not drawn) | 7.77
Cc1[nH]c2ccccc2c1C(=O)C(=O)NC1CC(=O)N(c2ccc(F)cc2)C1 (stereo not drawn) | -51.9
c1ccc(C2=Nn3c(nnc3-c3ccco3)SC2)cc1 | -25.9
C/C(=N\Nc1nc(N2CCOCC2)nc(N2CCOCC2)n1)c1cccc([N+](=O)[O-])c1 | -4.76
COc1ccc([C@@H]2C[C@@H](c3ccccc3)Oc3c(C)ccc(C(C)C)c32)cc1 | 13.3
O=C(CCCC(=O)N(CC(=O)NC1CCCCC1)Cc1ccc2c(c1)OCO2)Nc1ccccn1 | -54.3
Cc1cc(C)cc(NC(=O)C2CCC(CNC(=O)[C@@H]3Cc4ccccc4CN3)CC2)c1 (stereo partly drawn) | 0.322
Cc1c(C(c2ccc(F)cc2)c2c(O)c3ccccc3oc2=O)c(=O)n(-c2ccccc2)n1C (stereo not drawn) | -20.9
OC(CN1CCN(c2ccccc2Cl)CC1)c1ccccc1 (stereo not drawn) | -42.3
CCn1cc(CN2CCC(n3nccc3NC(=O)c3ccccc3C)CC2)c(C)n1 | -37.9
O=C(CCCn1c(SCc2cc(=O)n3cc(Cl)ccc3n2)nc2ccccc2c1=O)NCC1CCCO1 (stereo not drawn) | -53.7
CN1CCN(C(=O)CCN2C(=O)c3ccccc3C2=O)CC1 | 14.7
Brc1ccc(OCc2ccccc2)c(CNCC2CCCO2)c1.Cl (stereo not drawn) | -50
CC1CCCCN1C(=O)CSc1nc2ccccc2[nH]1 (stereo not drawn) | 25.8

Structure (SMILES) | hERG current change (%, negative = inhibition) at 10uM [%]
Cc1ccc(S(=O)(=O)NCC(c2cccnc2)N2CCOCC2)cc1 (stereo not drawn) | 5.12
COc1ccccc1C(=O)NC1CC2CCC(C1)N2Cc1ccccc1 (stereo not drawn) | -20.4
C=CCNCC(=O)NN=C(c1ccccc1)c1ccccc1 | -68.5
CC(=O)c1sc(NC(=O)c2cc(=O)c3ccccc3o2)nc1C | 10.1
CN(CC#CCC(c1ccccc1)c1ccccc1)C(C)(C)C.Cl | -83.3
O=C(CN1CCN(c2ccccc2)CC1)N1CCc2[nH]c3ccccc3c2C1 | -26.9
O=C(O)CCn1c(=S)oc2ccccc21 | -0.618
COc1ccc(OCCn2c(=O)sc3ccccc32)cc1 | -8.81
CCOc1ccccc1C(=O)NCc1ccc2c(c1)OCO2 | -12.1
Cc1ccc(/C=C/C(=O)NCCCN2CCN(CCCNC(=O)/C=C/c3ccc(C)cc3)CC2)cc1 | -0.473
CC(C)Cn1c(/C=C/c2ccccc2)nc2ccccc21 | -42.2
O=C(Nc1ccc(F)cc1)c1cc(S(=O)(=O)N2CCOCC2)cs1 | -11
Cl.Clc1cccc(OCCN2CCCC2)c1 | 2.13
CC(=O)Nc1c2c(nn1-c1cccc(Cl)c1)CS(=O)(=O)C2 | -16.8
C=C1CCN([C@@H](CC(C)C)C(=O)N2CCCC2)S(=O)(=O)c2ccccc21 | -54.7
Cc1cccc(N2CCN(C(=O)C3COc4ccccc4O3)CC2)c1C (stereo not drawn) | -17.4
CC(CC(=O)Nc1cc(S(=O)(=O)N2CCOCC2)ccc1OCC(F)(F)F)c1ccccc1 (stereo not drawn) | -50.2
COc1cc(-c2nc3cnccn3c2Nc2ccccc2)ccc1O | -0.787
O=C(O)c1ccccc1-c1ccccc1C(=O)NCc1ccccc1Cl | -37.6
O=c1cc(CCl)[nH]c2nc3ccccc3n12 | -6.02
O=C(NCCN1CCOCC1)c1ccc(F)cc1 | 1.66
Cc1ccc(S(=O)(=O)CCNC(=O)Cc2ccccc2)cc1 | 26.9
O=C(Nc1ccccc1C(=O)NCC1CCCO1)c1ccc(Cl)cc1 (stereo not drawn) | -34.8
CN(C)CCC1Sc2ccccc2Oc2ccccc21.O=C(O)C(=O)O (stereo not drawn) | -24.8

Structure (SMILES) | hERG current change (%, negative = inhibition) at 10uM [%]
CN(C)CCNc1ccc(Cl)cc1[N+](=O)[O-] | -18.7
Cc1ccc2nc(N(CCCN(C)C)C(=O)c3cc4ccccc4oc3=O)sc2c1.Cl | -33.7
O=C(COc1ccc(Cl)cc1)N1CCCCC1 | -5.82
Cc1ccc(OCC(O)CN2CCN(CC(O)COc3ccc(C)cc3Cl)CC2)c(Cl)c1 (stereo not drawn) | -24.3
O=C1CSC(c2ccccc2)N1CC(O)c1ccc([N+](=O)[O-])cc1 (stereo not drawn) | -12.1
COc1cccc(CNC(=O)C2CCCN(c3cnccn3)C2)c1 (stereo not drawn) | -14.4
O=C(Nc1ccc2c(c1)OCO2)Nc1ccc(Cl)cc1Cl | 9.53
COc1ccc(/C=N/Nc2nnc(Cc3ccccc3)c(=O)[nH]2)cc1 | -15.1
CC1=C(C(=O)OCc2ccccc2)C(c2cccc3ccccc23)NC(=O)N1CCCC(=O)O (stereo not drawn) | 20.8
COc1ccc(NC(C)=O)cc1NC(=O)c1ccc(Cl)cc1 | -18.2
Cl.OC(COC(c1ccc(Cl)cc1)c1ccc(Cl)cc1)CN1CCc2ccccc2C1 (stereo not drawn) | -61.6
CC(C)O.COc1cc(/C=N/NC(=O)c2ccc(O)cc2)ccc1Oc1ccc([N+](=O)[O-])cn1 | -32
COc1ccc(CN2CCC(n3nccc3NC(=O)C3CC3)CC2)c(OC)c1OC | -51.4
C=CCn1c(SCC(=O)Nc2cc(C)on2)nc2sc(CC)cc2c1=O | 1.3
Cc1cccc(/C(N)=N/OC(=O)COc2ccc(Cl)c(C)c2)c1 | 13.2
CCC(=O)Nc1ccc(C(=O)c2ccccc2)cc1 | -9.96
COc1cc(OC)cc(C(=O)N[C@H](C(=O)Nc2cccc(S(=O)(=O)N3CCCC3)c2)C(C)C)c1 | 2.47
O=C(Oc1c(-c2ccccc2)c(=O)n2c3c(cccc13)CC2)c1ccc(F)cc1 | 10.4
CCOC(=O)CN(C(=O)Cn1nnc(-c2ccc(C)cc2)n1)C(CC)C(=O)NC1CCCC1 (stereo not drawn) | -8.67
O=C1CCc2ccccc2N1 | 16.5
COc1ccc(Br)cc1-c1nc2c(c(=O)[nH]c(=O)n2Cc2ccccc2)n1C | 5.42
